Compound activity as filed in PubChem BioAssay.
C diff growth – C. difficile growth inhibitors, primary screen, HTS; hit rate 0.25% among 86,000; growth activity, negative = inhibition, % at 16 µg/mL (by protocol); Clostridium difficile clinical isolate growth, OD600, 24 h; active compounds read low;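 active = mean growth activity at or below -80% and every replicate also at or below -80%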;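 note: 0% = DMSO wells and -100% = levofloxacin 16 µg/mL wells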
Pf Dd2 growth – P. falciparum Dd2 growth inhibitors, primary screen, SYBR Green fluorescence, single dose replicates; 72 h; active compounds read low; activity change, % at 10 µM; hit rate 2.3% among 94,000; AID 1159554, 2015; in the data active = activity change below about -80%
T cruzi growth – T. cruzi intracellular proliferation inhibitors, primary screen, cell-based, beta-gal Tulahuen parasites, NIH3T3 host, luminescence; hit rate 5.9% among 77,000; AID 624255, 2012; T. cruzi beta-gal in NIH3T3, GalScreen luminescence, 90 h; inhibition, % at 8.34 µM;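 active = mean inhibition above about 93%, with at least 55% of replicates each passing it, limit read from the data, passing the limit was not always enough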
An asterisk follows results filed as active; / = no result given. This is a sample that favours compounds with a hit; in the whole collection about 6.7% have one here.

SMILES	C diff growth	Pf Dd2 growth	T cruzi growth
O=C(C[C@H]1C=C[C@@H](NC(=O)Cc2cccnc2)[C@H](CO)O1)Nc1ccc(-c2ccccc2)cc1	-2	-6	/
COc1ccc(NC(=O)N(C)C[C@H]2Oc3cc(C#CCC(C)C)ccc3S(=O)(=O)N([C@H](C)CO)C[C@H]2C)cc1	0	-88*	6
CC(C)NC(=O)N[C@@H]1CC[C@@H](CCn2cc(-c3ccc(F)cc3)nn2)O[C@H]1CO	/	-18	-60
COc1cccc(S(=O)(=O)N[C@H]2CC[C@H](CCn3cc(-c4ccccn4)nn3)O[C@H]2CO)c1	1	2	18
C[C@@H]1CCCCO[C@@H](CN(C)Cc2ccncc2)[C@H](C)CN([C@H](C)CO)C(=O)c2cc(NS(=O)(=O)c3cn(C)cn3)ccc2O1	0	35	-27
COc1ccc(NC(=O)N(C)C[C@H]2Oc3ncc(C#CC(C)C)cc3C(=O)N([C@@H](C)CO)C[C@H]2C)cc1	13	-23	/
O=C(C[C@H]1CC[C@H](NS(=O)(=O)c2ccc(F)cc2)[C@@H](CO)O1)N1CCc2ccccc2C1	1	-17	0
O=C(C[C@H]1CC[C@H]2[C@@H](COC[C@@H](O)CN2C(=O)Nc2ccc(Cl)c(Cl)c2)O1)NCc1ccccc1	/	1	-4
COc1cccc(CN(C)C[C@H]2OCc3ccccc3-c3c(n(C)c4ccccc34)C(=O)N([C@@H](C)CO)C[C@H]2C)c1	27	-87*	/
C[C@H]1CCCCO[C@@H](CN(C)C(=O)Nc2ccc(C(F)(F)F)cc2)[C@@H](C)CN([C@@H](C)CO)C(=O)c2cc(NS(=O)(=O)c3ccc(F)cc3)ccc2O1	4	-46	87
C[C@H](CO)N1C[C@H](C)[C@H](CN(C)S(=O)(=O)c2ccccc2)Oc2ccc(NC(=O)Cc3cn(C)c4ccccc34)cc2C1=O	0	-93*	71
Cc1ccc(-c2ccc3c(c2)O[C@@H](CN(C)Cc2ccc(F)cc2)[C@@H](C)CN([C@H](C)CO)S3(=O)=O)cc1	8	-69	92
Cc1ccc(S(=O)(=O)N(C)C[C@H]2OCCCC[C@H](C)Oc3ccc(NS(=O)(=O)c4ccc(F)cc4)cc3C(=O)N([C@@H](C)CO)C[C@H]2C)cc1	2	-82*	115*
C[C@@H]1CN([C@H](C)CO)C(=O)Cc2cc(NC(=O)Nc3ccc(F)cc3)ccc2O[C@H]1CN(C)Cc1ccc(C(=O)Nc2ccccc2N)cc1	9	-39	/
C[C@@H]1CN([C@H](C)CO)C(=O)c2c(c3ccccc3n2C)-c2ccccc2CO[C@@H]1CN(C)Cc1cccc(F)c1	33	-88*	/
C[C@H](CO)N1C[C@H](C)[C@H](CN(C)C(=O)Nc2ccc(C(F)(F)F)cc2)Oc2cc(-c3ccncc3)ccc2S1(=O)=O	11	-36	74
C[C@H]1CN([C@@H](C)CO)C(=O)c2ccccc2-c2ccccc2CO[C@@H]1CN(C)Cc1ccc(Cl)c(Cl)c1	67	-85*	/
Cc1ccc(S(=O)(=O)N(C)C[C@H]2OCCCC[C@@H](C)Oc3ccc(NC(=O)C4CCCCC4)cc3C(=O)N([C@H](C)CO)C[C@H]2C)cc1	-1	-71	47
C[C@@H]1CN([C@H](C)CO)C(=O)c2c(c3ccccc3n2C)-c2ccccc2CO[C@H]1CN(C)S(=O)(=O)c1ccc(C(F)(F)F)cc1	-1	-89*	/
CN1c2ccc(-c3ccccc3)cc2[C@H]2[C@H](CCN2S(=O)(=O)c2ccccc2F)[C@H]1CO	1	-3	-9
C[C@@H]1CCCCO[C@@H](CN(C)CC2CCCCC2)[C@H](C)CN([C@H](C)CO)C(=O)c2cc(NC(=O)Nc3ccccc3)ccc2O1	16	-84*	94
COc1cccc(-c2ccc([C@@H]3[C@H](CO)N4CCCCN(CC5CCOCC5)C[C@@H]34)cc2)c1	-1	-50	50
O=C(C1CCOCC1)N1CC[C@H]2[C@H](CO)Nc3ccc(-c4cccc(F)c4)cc3[C@H]21	-6	-12	72
Cc1ccc(S(=O)(=O)Nc2ccc3c(c2)CC(=O)N([C@@H](C)CO)C[C@@H](C)[C@@H](CN(C)Cc2ccc(C(=O)Nc4ccccc4N)cc2)O3)cc1	3	-88*	67
COc1cccc(CN2CC3(CCN(Cc4ccccn4)CC3)c3c([nH]c4cc(OC)ccc34)[C@@H]2CO)c1	10	-89*	/
CC(C)NC(=O)N[C@@H]1CC[C@H](CCN)O[C@H]1CO	/	18	4
C[C@H]1CN([C@@H](C)CO)C(=O)c2cccc(NC(=O)CCCCCC(=O)Nc3ccccc3N)c2O[C@H]1CN(C)Cc1ccc(C(F)(F)F)cc1	7	-85*	/
